Each structure is given as a SMILES string. Results filed as inconclusive are left out. Where a call stands in place of a potency, no number is given. Unmarked numbers belong to inactive results. Activity calls are given as the source filed them. The call rests on the fitted dose curve; in most records, active means well fitted cell-killing curve with a large enough effect; inconclusive means small, poorly fitted or top-dose-only effect; inactive means flat fitted curve, though single readings scatter.

The first assay is described as follows: qHTS of pediatric cancer cell lines to identify multiple opportunities for drug repurposing: Primary screen for BT-12 cells (AID 1347101). Further: nearly all actives have a fitted effect of over 25% in size. Further: potency means the concentration at half of the fitted maximal effect. The conditions noted are these: BT-12 viability, CellTiter-Glo luminescence, 48 h; series mostly up to 57.3 µM. In a few lines: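 Cells (500-1,000/well) rested 5 h, then received compounds for 48 h; metabolically active cells were measured by CellTiter-Glo luminescence. Final concentrations spanned up to 46 µM (MIPE, 11-point) or 0.59 nM-46 µM (NPC, 8-point) in primary screens, 11-point in follow-ups.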
Consider `CCNC(=O)NCc1cccc(Cl)c1`, for which the Potency entry was “inactive”. The same measure, in the same setting: the same measure for `CCCCCCCCCCCCOCCOCCOCCOCCOCCOCCOCCOCCOCCO`: 6.92 µM (active); for `CCN(CC)CCOC(=O)C(Cc1cccc2ccccc12)CC1CCCO1` (centres undefined): “inactive”; for `C[C@H]1[C@H]2CC[C@H]3[C@@H]4CC=C5C[C@@H](N(C)C)CC[C@]5(C)[C@H]4CC[C@]23CN1C`: “inactive”. The same measure, in the same setting: with `OC[C@H]1O[C@@H]2O[C@H]3[C@H](O)[C@@H](O)[C@@H](O[C@H]4[C@H](O)[C@@H](O)[C@@H](O[C@H]5[C@H](O)[C@@H](O)[C@@H](O[C@H]6[C@H](O)[C@@H](O)[C@@H](O[C@H]7[C@H](O)[C@@H](O)[C@@H](O[C@H]8[C@H](O)[C@@H](O)[C@@H](O[C@H]1[C@H](O)[C@H]2O)O[C@@H]8CO)O[C@@H]7CO)O[C@@H]6CO)O[C@@H]5CO)O[C@@H]4CO)O[C@@H]3CO` the entry was “inactive”; with `CNCCc1ccccn1`, “inactive”. Same read-out and setting: the same measure for `O=C(CCN1CCN2CCCC2C1)N1c2ccccc2Sc2ccc(Cl)cc21` (centres undefined): “inactive”. Turning to `CCOC(=O)c1ccc(N)cc1`, the Potency result is “inactive”. Consider `CN(Cc1ccc(C(C)(C)C)cc1)Cc1cccc2ccccc12`, for which the Potency entry is “inactive”. Same read-out and setting: the same measure for `CCCCN1C[C@H](O)[C@@H](O)[C@H](O)[C@H]1CO`: “inactive”.

`CCN[C@@H]1C[C@H](N)[C@@H](OC2OC(CN)=CCC2N)[C@H](O)[C@H]1O[C@H]1OC[C@](C)(O)[C@H](NC)[C@H]1O` (some centres undefined): the activity change, negative = cytotoxic is 7.6% [at 0.745 µM].

For the molecule `CCNC(=O)/C=C/c1cccc(Br)c1`, the Potency entry is “inactive”. The same measure, in the same setting: the same measure for `CCc1oc2ccccc2c1C(=O)c1cc(Br)c(O)c(Br)c1`: “inactive”; for `NC(=O)c1ccccc1O`: “inactive”. Still for that read-out and setting: with `c1ccc(-c2nc[nH]c2-c2ccccc2)cc1` the entry was “inactive”; with `CC(=O)NCCCCCC(=O)O`, “inactive”; with `O=[N+]([O-])c1cccc(S(=O)(=O)NCCNS(=O)(=O)c2cccc([N+](=O)[O-])c2)c1`, “inactive”. On the same count and under the same terms, the same measure for `O=C(N/N=C/c1ccc([N+](=O)[O-])o1)c1ccc(O)cc1`: 13.8 µM (active); for `CCCCCCCCCCC[C@@H](C[C@@H]1OC(=O)[C@H]1CCCCCC)OC(=O)[C@H](CC(C)C)NC=O`: “inactive”; for `CCC1Nc2cc(Cl)c(S(N)(=O)=O)cc2S(=O)(=O)N1` (centres undefined): “inactive”. `COc1cc(C(=O)NCc2ccc(OCCN(C)C)cc2)cc(OC)c1OC`: the Potency entry was “inactive”.

In the case of `COc1cc([C@H]2Oc3cc([C@H]4Oc5cc(O)cc(O)c5C(=O)[C@@H]4O)ccc3O[C@@H]2CO)ccc1O`, the Potency result was “inactive”. For `C#C[C@]1(O)CC[C@H]2[C@@H]3CCC4=CC(=O)CC[C@@H]4[C@H]3CC[C@@]21CC`, the Potency entry is “inactive”. `CCCN(CCc1cccs1)[C@H]1CCc2c(O)cccc2C1`: the Potency result was “inactive”. On the same count and under the same terms, with `CCCCCCCCCCCCSCCOCCO` the entry was “inactive”; with `O=C1C(=O)c2ccccc2C(O)=C1C1CCC(c2ccc(Cl)cc2)CC1` (centres undefined), “inactive”.

With `N=C(N)N1CCc2ccccc2C1`, the activity change, negative = cytotoxic is -5.09% [at 6.03 µM]. On to `OC[C@H]1O[C@@H](Oc2ccc(O)cc2)[C@H](O)[C@@H](O)[C@@H]1O`, for which the Potency entry was “inactive”. Still for that read-out and setting: the same measure for `N[C@H](C(=O)O)[C@@H](O)c1ccc(O)c(O)c1`: “inactive”; for `CCC(C(=O)OCCOCCN(CC)CC)c1ccccc1` (centres undefined): “inactive”. Still for that read-out and setting: with `CC(CNC1CCCCC1)OC(=O)c1ccccc1` (centres undefined) the entry was “inactive”; with `CCOC(=O)Nc1ccc2c(c1)N(C(=O)CCN1CCOCC1)c1ccccc1S2`, “inactive”.

The next assay can be described thus: qHTS of pediatric cancer cell lines to identify multiple opportunities for drug repurposing: Primary screen for Rh18 cells (AID 1347102). Further: nearly all actives have a fitted effect of over 65% in size. The conditions noted are these: Rh18 rhabdomyosarcoma viability, CellTiter-Glo luminescence, 48 h; series mostly up to 46 µM. A digest of the protocol:
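Cells (500-1,000/well) in growth media were settled 5 h at 37 degrees C, then given compounds for 48 h. Viability was read as CellTiter-Glo luminescence. Primary runs used MIPE at 11 points (0.78 nM-46 µM) and NPC at 8 points (0.59 nM-46 µM); follow-ups used 11 points.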
(qHTS replaces the single test concentration by a dilution series.)
With `CCNC(=O)NCc1cccc(Cl)c1`, the Potency entry is “inactive”. As to `CCCCCCCCCCCCOCCOCCOCCOCCOCCOCCOCCOCCOCCO`, the Potency result was “inactive”.

On to `CCN(CC)CCOC(=O)C(Cc1cccc2ccccc12)CC1CCCO1` (centres undefined), for which the Potency result is “inactive”.

In the case of `C[C@H]1[C@H]2CC[C@H]3[C@@H]4CC=C5C[C@@H](N(C)C)CC[C@]5(C)[C@H]4CC[C@]23CN1C`, the Potency result is “inactive”.

In the case of `OC[C@H]1O[C@@H]2O[C@H]3[C@H](O)[C@@H](O)[C@@H](O[C@H]4[C@H](O)[C@@H](O)[C@@H](O[C@H]5[C@H](O)[C@@H](O)[C@@H](O[C@H]6[C@H](O)[C@@H](O)[C@@H](O[C@H]7[C@H](O)[C@@H](O)[C@@H](O[C@H]8[C@H](O)[C@@H](O)[C@@H](O[C@H]1[C@H](O)[C@H]2O)O[C@@H]8CO)O[C@@H]7CO)O[C@@H]6CO)O[C@@H]5CO)O[C@@H]4CO)O[C@@H]3CO`, the Potency entry was “inactive”. The same measure, in the same setting: with `CNCCc1ccccn1` the entry was “inactive”; with `CCOC(=O)c1ccc(N)cc1`, “inactive”. Same read-out and setting: with `CN(Cc1ccc(C(C)(C)C)cc1)Cc1cccc2ccccc12` the entry was “inactive”; with `CCCCN1C[C@H](O)[C@@H](O)[C@H](O)[C@H]1CO`, “inactive”. For the molecule `CCN[C@@H]1C[C@H](N)[C@@H](OC2OC(CN)=CCC2N)[C@H](O)[C@H]1O[C@H]1OC[C@](C)(O)[C@H](NC)[C@H]1O` (some centres undefined), the activity change, negative = cytotoxic is 7.22% [at 0.597 µM]. For `CCNC(=O)/C=C/c1cccc(Br)c1`, the Potency result is “inactive”.

For `CCc1oc2ccccc2c1C(=O)c1cc(Br)c(O)c(Br)c1`, the Potency result is “inactive”.

With `NC(=O)c1ccccc1O`, the Potency result was “inactive”.

Regarding `CC(C)(Cc1c[nH]c2ccccc12)NCC(O)COc1ccccc1C#N` (centres undefined), the Potency result is “inactive”. On the same count and under the same terms, the same measure for `CCCCC(CC)CN1CN(CC(CC)CCCC)CC(C)(N)C1` (centres undefined): “inactive”.

`CC(=O)NCCCCCC(=O)O`: the Potency result is “inactive”.

In the case of `O=[N+]([O-])c1cccc(S(=O)(=O)NCCNS(=O)(=O)c2cccc([N+](=O)[O-])c2)c1`, the Potency result is “inactive”. Same read-out and setting: the same measure for `O=c1[nH]c(=O)n([C@H]2C[C@H](O)[C@@H](CO)O2)cc1F`: “inactive”; for `CCCCCCCCCCC[C@@H](C[C@@H]1OC(=O)[C@H]1CCCCCC)OC(=O)[C@H](CC(C)C)NC=O`: “inactive”. The same measure, in the same setting: with `CCC1Nc2cc(Cl)c(S(N)(=O)=O)cc2S(=O)(=O)N1` (centres undefined) the entry was “inactive”. On the same count and under the same terms, the same measure for `COc1cc(C(=O)NCc2ccc(OCCN(C)C)cc2)cc(OC)c1OC`: “inactive”. As to `COc1cc([C@H]2Oc3cc([C@H]4Oc5cc(O)cc(O)c5C(=O)[C@@H]4O)ccc3O[C@@H]2CO)ccc1O`, the Potency entry is “inactive”. Still for that read-out and setting: the same measure for `C#C[C@]1(O)CC[C@H]2[C@@H]3CCC4=CC(=O)CC[C@@H]4[C@H]3CC[C@@]21CC`: “inactive”; for `CCCN(CCc1cccs1)[C@H]1CCc2c(O)cccc2C1`: “inactive”; for `CCCCCCCCCCCCSCCOCCO`: “inactive”. Same read-out and setting: with `O=C1C(=O)c2ccccc2C(O)=C1C1CCC(c2ccc(Cl)cc2)CC1` (centres undefined) the entry was “inactive”. Consider `N=C(N)N1CCc2ccccc2C1`, for which the activity change, negative = cytotoxic was 1.68% [at 4.84 µM].

In the case of `OC[C@H]1O[C@@H](Oc2ccc(O)cc2)[C@H](O)[C@@H](O)[C@@H]1O`, the Potency result was “inactive”. Still for that read-out and setting: the same measure for `N[C@H](C(=O)O)[C@@H](O)c1ccc(O)c(O)c1`: “inactive”. On the same count and under the same terms, the same measure for `CCC(C(=O)OCCOCCN(CC)CC)c1ccccc1` (centres undefined): “inactive”; for `CC(CNC1CCCCC1)OC(=O)c1ccccc1` (centres undefined): “inactive”; for `CCOC(=O)Nc1ccc2c(c1)N(C(=O)CCN1CCOCC1)c1ccccc1S2`: “inactive”.

The values above are taken from PubChem BioAssay (NCATS).
